Laboratory results from PubChem BioAssay (NCI).
This is part of a sample that, as a whole, favours compounds with a hit. Of some 83,000 tested, about 20% had one in any assay.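 Treatment: one concentration, 48 hours, 96-well format. Scoring: percent growth, with anything below 10 considered active.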 A number with no mark means an inactive call. Calls of active or inactive are those of the source.

Columns and labels:
Assay in all cases: NCI-60 one-dose screen, 48 h (100 = growth as untreated, 0 = no growth, -100 = all killed)
Conditions in all cases: 10 µM unless noted
NCI-H23 lung = test system: NCI-H23 lung
NCI-H226 lung = test system: NCI-H226 lung
NCI-H322M lung = test system: NCI-H322M lung
HOP-62 NSCLC = test system: HOP-62 NSCLC
NCI-H460 lung = test system: NCI-H460 lung
HOP-92 NSCLC = test system: HOP-92 NSCLC
NCI-H522 lung = test system: NCI-H522 lung
A549/ATCC NSCLC = test system: A549/ATCC NSCLC
786-0 renal = test system: 786-0 renal
DU-145 prostate = test system: DU-145 prostate
K-562 leukemia = test system: K-562 leukemia
MALME-3M melanoma = test system: MALME-3M melanoma
MDA-MB-231 breast = test system: MDA-MB-231 breast
RXF 393 renal = test system: RXF 393 renal
SF-268 CNS = test system: SF-268 CNS
SF-295 CNS = test system: SF-295 CNS
SF-539 CNS = test system: SF-539 CNS
UACC-257 melanoma = test system: UACC-257 melanoma
M14 melanoma = test system: M14 melanoma

Question: `COc1cc2c(c(OC)c1OC)C(=O)/C(=C/c1cc(C)c(O)c(C)c1)S2` was tested. Which growth (NCI-H23 lung) did it give?
Answer: The growth was 36.9%.

Question: And the growth (NCI-H226 lung)?
Answer: The growth was 34.3%.

Question: What about the growth (NCI-H322M lung) of the same molecule?
Answer: Its growth is 40.8%.

Question: And the growth (HOP-62 NSCLC)?
Answer: The growth was 46.5%.

Question: And the growth (NCI-H460 lung)?
Answer: Its growth is 12.7%.

Question: What about the growth (HOP-92 NSCLC) of the same molecule?
Answer: The growth was 54.6%.

Question: And the growth (NCI-H522 lung)?
Answer: Its growth is 14.6%.

Question: What about the growth (A549/ATCC NSCLC) of the same molecule?
Answer: The growth was 44.4%.

Question: And the growth (786-0 renal)?
Answer: The growth was 42.6%.

Question: What about the growth (DU-145 prostate) of the same molecule?
Answer: Its growth is 12.3%.

Question: And the growth (K-562 leukemia)?
Answer: The growth was 21.3%.

Question: What about the growth (MALME-3M melanoma) of the same molecule?
Answer: The growth was 45.6%.

Question: And the growth (MDA-MB-231 breast)?
Answer: The growth was 37.7%.

Question: What about the growth (RXF 393 renal) of the same molecule?
Answer: Its growth is -10.4% (active).

Question: What about the growth (SF-268 CNS) of the same molecule?
Answer: The growth was 56.4%.

Question: And the growth (SF-295 CNS)?
Answer: The growth was 13.7%.

Question: What about the growth (SF-539 CNS) of the same molecule?
Answer: Its growth is 7.47% (active).

Question: What about the growth (UACC-257 melanoma) of the same molecule?
Answer: The growth was 78.2%.

Question: And the growth (M14 melanoma)?
Answer: Its growth is 28.8%.

Question: Which results are given for `CSc1ncc(C)c(Nc2ccc(Cl)cc2)n1`?
Answer: growth (NCI-H23 lung): 99.6%; growth (NCI-H226 lung): 104%; growth (NCI-H322M lung): 106%; growth (HOP-62 NSCLC): 111%; growth (NCI-H460 lung): 103%; growth (HOP-92 NSCLC): 73.6%; growth (NCI-H522 lung): 80.1%; growth (A549/ATCC NSCLC): 96.4%; growth (786-0 renal): 91.9%; growth (DU-145 prostate): 102%; growth (K-562 leukemia): 94%; growth (MALME-3M melanoma): 122%; growth (MDA-MB-231 breast): 110%; growth (RXF 393 renal): 114%; growth (SF-268 CNS): 99.9%; growth (SF-295 CNS): 96%; growth (SF-539 CNS): 118%; growth (UACC-257 melanoma): 127%; growth (M14 melanoma): 112%

Question: How did the growth (NCI-H23 lung) turn out when `CN(C)c1ccc(/C=N/NC(=O)COc2cc(=O)n(C)c3ccccc23)cc1` was run?
Answer: The growth was 93.5%.

Question: And the growth (NCI-H226 lung)?
Answer: Its growth is 105%.

Question: What about the growth (NCI-H322M lung) of the same molecule?
Answer: Its growth is 105%.

Question: What about the growth (HOP-62 NSCLC) of the same molecule?
Answer: The growth was 95.7%.

Question: And the growth (NCI-H460 lung)?
Answer: The growth was 110%.

Question: What about the growth (HOP-92 NSCLC) of the same molecule?
Answer: Its growth is 93.5%.

Question: What about the growth (NCI-H522 lung) of the same molecule?
Answer: The growth was 96.7%.

Question: And the growth (A549/ATCC NSCLC)?
Answer: The growth was 110%.

Question: What about the growth (786-0 renal) of the same molecule?
Answer: Its growth is 105%.

Question: And the growth (DU-145 prostate)?
Answer: Its growth is 110%.

Question: What about the growth (K-562 leukemia) of the same molecule?
Answer: Its growth is 103%.

Question: And the growth (MALME-3M melanoma)?
Answer: The growth was 98.4%.

Question: And the growth (MDA-MB-231 breast)?
Answer: Its growth is 97.1%.

Question: And the growth (RXF 393 renal)?
Answer: The growth was 93.4%.

Question: And the growth (SF-268 CNS)?
Answer: The growth was 105%.

Question: What about the growth (SF-295 CNS) of the same molecule?
Answer: The growth was 102%.

Question: What about the growth (SF-539 CNS) of the same molecule?
Answer: The growth was 100%.

Question: And the growth (UACC-257 melanoma)?
Answer: Its growth is 112%.

Question: What about the growth (M14 melanoma) of the same molecule?
Answer: Its growth is 101%.

Question: What does the source list for `CCN(CCO)CC(=O)c1cc(Cl)cc(Cl)c1Cl`?
Answer: growth (NCI-H23 lung): 96.6%; growth (NCI-H226 lung): 88.6%; growth (NCI-H322M lung): 101%; growth (HOP-62 NSCLC): 94.8%; growth (NCI-H460 lung): 105%; growth (HOP-92 NSCLC): 89.4%; growth (NCI-H522 lung): 67.6%; growth (A549/ATCC NSCLC): 96.1%; growth (786-0 renal): 98.1%; growth (DU-145 prostate): 103%; growth (K-562 leukemia): 99.2%; growth (MALME-3M melanoma): 98.2%; growth (MDA-MB-231 breast): 103%; growth (RXF 393 renal): 93.7%; growth (SF-268 CNS): 97.5%; growth (SF-295 CNS): 97.8%; growth (SF-539 CNS): 104%; growth (UACC-257 melanoma): 102%; growth (M14 melanoma): 99.2%

Question: Which results are given for `O=C1C2=C(CCN(Cc3ccccc3)C2)N2CCN=C2N1Cc1ccc(C(F)(F)F)cc1`?
Answer: growth (NCI-H23 lung): 31%; growth (NCI-H226 lung): 25.9%; growth (NCI-H322M lung): 37.8%; growth (HOP-62 NSCLC): 31%; growth (NCI-H460 lung): 14.7%; growth (HOP-92 NSCLC): 18.8%; growth (NCI-H522 lung): 19.9%; growth (A549/ATCC NSCLC): 27.6%; growth (786-0 renal): 48.8%; growth (DU-145 prostate): 33%; growth (K-562 leukemia): 29.4%; growth (MALME-3M melanoma): 30.4%; growth (MDA-MB-231 breast): -9.28% (active); growth (RXF 393 renal): 54%; growth (SF-268 CNS): 39.2%; growth (SF-295 CNS): -10.8% (active); growth (SF-539 CNS): 40.8%; growth (UACC-257 melanoma): 15.5%; growth (M14 melanoma): 37.2%

Question: For `O=C(NCc1cn(Cc2cccc(Oc3ccccc3)c2)nn1)c1cccnc1NCc1ccc(Cl)cc1`, which growth (NCI-H23 lung) is on record?
Answer: Its growth is 20.6%.

Question: What about the growth (NCI-H226 lung) of the same molecule?
Answer: The growth was 12.5%.

Question: And the growth (NCI-H322M lung)?
Answer: The growth was 54.5%.

Question: And the growth (HOP-62 NSCLC)?
Answer: Its growth is 40.7%.

Question: And the growth (NCI-H460 lung)?
Answer: Its growth is 17.1%.

Question: What about the growth (HOP-92 NSCLC) of the same molecule?
Answer: Its growth is 22.1%.

Question: What about the growth (NCI-H522 lung) of the same molecule?
Answer: Its growth is 20.8%.

Question: What about the growth (A549/ATCC NSCLC) of the same molecule?
Answer: Its growth is 22.5%.

Question: What about the growth (786-0 renal) of the same molecule?
Answer: Its growth is 38%.

Question: What about the growth (DU-145 prostate) of the same molecule?
Answer: Its growth is 15%.

Question: What about the growth (K-562 leukemia) of the same molecule?
Answer: The growth was 11.8%.

Question: What about the growth (MALME-3M melanoma) of the same molecule?
Answer: Its growth is 48.2%.

Question: And the growth (MDA-MB-231 breast)?
Answer: Its growth is 25.4%.

Question: And the growth (RXF 393 renal)?
Answer: The growth was 3.54% (active).

Question: And the growth (SF-268 CNS)?
Answer: Its growth is 45.3%.

Question: What about the growth (SF-295 CNS) of the same molecule?
Answer: Its growth is 19.7%.

Question: And the growth (SF-539 CNS)?
Answer: Its growth is -15.3% (active).

Question: And the growth (UACC-257 melanoma)?
Answer: The growth was 47.3%.

Question: What about the growth (M14 melanoma) of the same molecule?
Answer: Its growth is 6.76% (active).

Question: `O=C1N(c2ccccc2)C(=S)N[C@]12[C@H](c1ccccc1)C1CCCN1[C@]21C(=O)NC2C=CC(Cl)=C[C@H]21` (some centres not stated) was tested. Which growth (NCI-H23 lung) did it give?
Answer: The growth was 96.2%.

Question: And the growth (NCI-H226 lung)?
Answer: Its growth is 82.5%.

Question: What about the growth (NCI-H322M lung) of the same molecule?
Answer: The growth was 99.2%.

Question: What about the growth (HOP-62 NSCLC) of the same molecule?
Answer: The growth was 91.5%.

Question: What about the growth (NCI-H460 lung) of the same molecule?
Answer: The growth was 102%.

Question: What about the growth (HOP-92 NSCLC) of the same molecule?
Answer: The growth was 56.7%.

Question: What about the growth (NCI-H522 lung) of the same molecule?
Answer: Its growth is 61.8%.

Question: And the growth (A549/ATCC NSCLC)?
Answer: The growth was 75.4%.

Question: What about the growth (786-0 renal) of the same molecule?
Answer: Its growth is 97%.

Question: And the growth (DU-145 prostate)?
Answer: Its growth is 103%.

Question: And the growth (K-562 leukemia)?
Answer: The growth was 81.5%.

Question: What about the growth (MALME-3M melanoma) of the same molecule?
Answer: The growth was 97%.

Question: What about the growth (MDA-MB-231 breast) of the same molecule?
Answer: Its growth is 88.4%.

Question: What about the growth (RXF 393 renal) of the same molecule?
Answer: Its growth is 100%.

Question: And the growth (SF-268 CNS)?
Answer: Its growth is 101%.

Question: And the growth (SF-295 CNS)?
Answer: The growth was 103%.

Question: And the growth (SF-539 CNS)?
Answer: The growth was 103%.

Question: What about the growth (UACC-257 melanoma) of the same molecule?
Answer: Its growth is 69.8%.

Question: What about the growth (M14 melanoma) of the same molecule?
Answer: The growth was 81.9%.

Question: For `O=C1C2=C(CCN(Cc3ccccc3)C2)N2CCN=C2N1Cc1ccc(F)cc1F`, which growth (NCI-H23 lung) is on record?
Answer: Its growth is 32.2%.

Question: And the growth (NCI-H226 lung)?
Answer: The growth was 29%.

Question: What about the growth (NCI-H322M lung) of the same molecule?
Answer: Its growth is 45.4%.

Question: What about the growth (HOP-62 NSCLC) of the same molecule?
Answer: Its growth is 33.6%.

Question: And the growth (NCI-H460 lung)?
Answer: The growth was 15.5%.

Question: And the growth (HOP-92 NSCLC)?
Answer: Its growth is 41.9%.

Question: What about the growth (NCI-H522 lung) of the same molecule?
Answer: The growth was 24.2%.

Question: What about the growth (A549/ATCC NSCLC) of the same molecule?
Answer: The growth was 26.7%.

Question: What about the growth (786-0 renal) of the same molecule?
Answer: The growth was 55.2%.

Question: What about the growth (DU-145 prostate) of the same molecule?
Answer: Its growth is 32.6%.

Question: And the growth (K-562 leukemia)?
Answer: Its growth is 33.1%.

Question: And the growth (MALME-3M melanoma)?
Answer: Its growth is 41.5%.

Question: And the growth (MDA-MB-231 breast)?
Answer: The growth was 20.4%.

Question: What about the growth (RXF 393 renal) of the same molecule?
Answer: The growth was 55%.

Question: And the growth (SF-268 CNS)?
Answer: Its growth is 40.2%.

Question: What about the growth (SF-295 CNS) of the same molecule?
Answer: Its growth is 5.35% (active).

Question: What about the growth (SF-539 CNS) of the same molecule?
Answer: Its growth is 40.1%.

Question: And the growth (UACC-257 melanoma)?
Answer: Its growth is 13.6%.

Question: What about the growth (M14 melanoma) of the same molecule?
Answer: The growth was 35.9%.
